# Laboratory results from PubChem BioAssay (Tox21).
# Several values for one entry are separate records, joined by “and”; a condition that tells them apart may be missing. Equal values may be shown once. Records with an inconclusive call do not appear. A call without a number means that no potency is given here. More than one record can exist for a structure, and the calls need not agree. Activity calls are given as the source filed them. Unless noted, calls follow the shape of the dose curve; as a rule, active = well fitted curve in the direction sought with a large enough effect in the repeat runs; inconclusive = weak or mixed curves; inactive = no such curve, though single readings can be large; an effect the other way counts as inactive or inconclusive.
# Key:
# [1] = qHTS assay for small molecule agonists of the p53 signaling pathway (AID 651631; calls by dose curve; also: nearly all actives have a fitted effect of over 15% in size; also: potency is read from the fitted curve at half-maximal effect)
# Procedure, shortened: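 Stably transfected HCT-116 cells (beta-lactamase behind p53 response elements) get compounds after a 5 h settling period; 16 h later at 37 °C, FRET substrate is loaded and fluorescence read after 2 h.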
# [2] = qHTS assay for small molecules that induce genotoxicity in human embryonic kidney cells expressing luciferase-tagged ATAD5 (AID 651632); also: nearly all actives have a fitted effect of over 15% in size
# Procedure, shortened: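 Reporter cells (HEK293T) express luciferase-tagged ATAD5, a protein that accumulates after DNA damage. Treat 16 hr at 37C/5% CO2, add Amplite, wait 30 min at RT, and read luminescence.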
# [3] = qHTS assay for small molecule agonists of the p53 signaling pathway - cell viability (AID 651633; calls by dose curve; also: nearly all actives have a fitted effect of over 30% in size; also: potency is read from the fitted curve at half-maximal effect)
# Procedure, shortened: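 p53RE-bla cells were treated with compound for 16 hours at 37 C. Cytotoxicity was then measured as CellTiter-Glo luminescence after 30 min at room temperature.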
# [4] = qHTS assay for small molecules that induce genotoxicity in human embryonic kidney cells expressing luciferase-tagged ATAD5 - cell viability (AID 651634; calls by dose curve; also: nearly all actives have a fitted effect of over 25% in size)
# Procedure, shortened: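 Seeding of 2,000 HEK293T ATAD5-luciferase cells per well preceded pin-tool compound transfer. Plates sat 15.5 hr at 37C under 5% CO2, then fluorescence was read after 30 min with CellTiter-Fluor.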
# [5] = qHTS assay for small molecule disruptors of the mitochondrial membrane potential - cell viability (AID 720634; calls by dose curve;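 also: human HepG2 liver cancer cells; series mostly up to about 83 µM; nearly all actives have a fitted effect of over 20% in size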)
# Procedure, shortened: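 Measuring cytotoxicity alongside mitochondrial potential, the screen quantified ATP by luminescence in HepG2 cells after 1 hr compound incubation and a 30 min room-temperature CellTiter-Glo step.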
# [6] = qHTS assay to test for compound auto fluorescence at 590 nm (red) in HepG2 cells (AID 720674)
# Procedure, shortened: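 Fluorescence at 590 nm emission following 540 nm excitation was recorded from HepG2 wells one hour after compound transfer, with DMSO-only wells as vehicle and Rose Bengal sodium equivalency as the scale.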
# [7] = qHTS assay to test for compound auto fluorescence at 535 nm (green) in HepG2 cells (AID 720675)
# [8] = qHTS assay to test for compound auto fluorescence at 460 nm (blue) in HEK293 cells (AID 720678); also: potency is read from the fitted curve at half-maximal effect
# Procedure, shortened: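 HEK293 cells (2,000/well, medium with 10% dialyzed FBS) attached 4-5 hr, then exposed to compound overnight at 37C, 5% CO2. Blue fluorescence read at 405/460 nm, with triamterene as reference fluorophore.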
# [9] = qHTS assay to test for compound auto fluorescence at 590 nm (red) in HEK293 cells (AID 720679)
# Procedure, shortened: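 HEK293 cells (2,000/well, 10% dialyzed FBS) attached 4-5 hr, then dosed with compound or DMSO and incubated overnight at 37C, 5% CO2. Red fluorescence read at 540/590 nm, Rose Bengal sodium as reference fluorophore.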
# [10] = qHTS assay to test for compound auto fluorescence at 535 nm (green) in HEK293 cells (AID 720680)
# [11] = qHTS assay to test for compound auto fluorescence at 535 nm (green) in HEK293 cell free culture (AID 720682)
# Procedure, shortened: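 Using fluorescein as calibrant, autofluorescence was quantified at 485/535 nm in cell-free DMEM containing 10% FBS after pintool addition of compound or vehicle.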
# [12] = qHTS assay to test for compound auto fluorescence at 590 nm (red) in HEK293 cell free culture (AID 720683)
# Procedure, shortened: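 Cell-free wells of DMEM with 10% FBS received compound, and intrinsic fluorescence was read at excitation/emission 540/590 nm. Values expressed as equivalence to Rose Bengal sodium.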
# [13] = qHTS assay to test for compound auto fluorescence at 590 nm (red) in HepG2 cell free culture (AID 720684)
# Procedure, shortened: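 Compound was pinned into wells holding MEM with 10% FBS and no cells, and red fluorescence was read at Ex/Em 540/590 nm. Signal is expressed as auto fluorescence equivalency relative to Rose Bengal sodium.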
# [14] = qHTS assay to test for compound auto fluorescence at 460 nm (blue) in HepG2 cells (AID 720687); also: potency is read from the fitted curve at half-maximal effect
# Procedure, shortened: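 HepG2 cells in MEM with 10% FBS, attached overnight at 37 C, were exposed to compound or DMSO for 1 hr at 37 C, 5% CO2. Blue fluorescence was read at 405/460 nm, with triamterene as reference fluorophore.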
# [15] = qHTS assay to test for compound auto fluorescence at 460 nm (blue) in HEK293 cell free culture (AID 720681); also: potency is read from the fitted curve at half-maximal effect
# Procedure, shortened: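 Compounds were added to cell-free DMEM with 10% FBS and fluorescence read directly. The blue channel used 405 nm excitation and 460 nm emission, with triamterene as the reference fluorophore.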
# [16] = qHTS assay to test for compound auto fluorescence at 460 nm (blue) in HepG2 cell free culture (AID 720685); also: potency is read from the fitted curve at half-maximal effect
# Procedure, shortened: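 Compound (23 nL) or DMSO pinned into cell-free MEM with 10% FBS; blue fluorescence read at 405/460 nm excitation/emission, expressed as auto-fluorescence equivalency to triamterene.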
# [17] = target: Glucocorticoid receptor (Homo sapiens) (UniProt P04150); experiment: qHTS assay to identify small molecule agonists of the glucocorticoid receptor (GR) signaling pathway (AID 720691; active = well fitted activation curve with a large enough effect in the signal ratio in the repeat runs, not every such curve was filed as active; the % refers to the signal ratio)
# Sequence of Glucocorticoid receptor (Homo sapiens) (P04150 whole entry, looked up): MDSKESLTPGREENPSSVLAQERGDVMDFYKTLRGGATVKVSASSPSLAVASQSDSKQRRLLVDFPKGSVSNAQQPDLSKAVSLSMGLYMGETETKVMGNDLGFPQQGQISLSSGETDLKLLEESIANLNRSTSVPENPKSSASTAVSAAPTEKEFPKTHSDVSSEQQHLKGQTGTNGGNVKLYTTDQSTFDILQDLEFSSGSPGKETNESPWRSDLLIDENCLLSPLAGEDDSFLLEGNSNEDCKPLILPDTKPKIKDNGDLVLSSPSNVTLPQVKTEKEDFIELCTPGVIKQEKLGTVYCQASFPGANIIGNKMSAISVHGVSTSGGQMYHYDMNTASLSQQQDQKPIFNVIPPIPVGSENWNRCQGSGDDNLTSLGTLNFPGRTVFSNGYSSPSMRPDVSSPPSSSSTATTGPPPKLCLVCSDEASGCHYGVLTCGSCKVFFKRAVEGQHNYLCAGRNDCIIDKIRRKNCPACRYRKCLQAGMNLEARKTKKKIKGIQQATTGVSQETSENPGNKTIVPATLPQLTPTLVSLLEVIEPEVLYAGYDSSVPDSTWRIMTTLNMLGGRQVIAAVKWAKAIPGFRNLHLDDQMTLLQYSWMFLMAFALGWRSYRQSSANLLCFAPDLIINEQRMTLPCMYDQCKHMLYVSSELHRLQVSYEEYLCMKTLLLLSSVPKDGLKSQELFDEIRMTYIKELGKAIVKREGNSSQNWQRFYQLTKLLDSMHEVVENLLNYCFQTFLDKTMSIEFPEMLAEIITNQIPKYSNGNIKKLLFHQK
# Procedure, shortened: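 Reporter read-out: fluorescence intensity following 2 h room-temperature LiveBLAzer B/G FRET substrate loading. Prior step: GR-bla HeLa cells held 4 h, then treated 18 h at 37 C.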
# [18] = target: Glucocorticoid receptor (Homo sapiens) (UniProt P04150); experiment: qHTS assay to identify small molecule antagonists of the glucocorticoid receptor (GR) signaling pathway (AID 720692; active = well fitted inhibition curve with a large enough effect in the signal ratio in the repeat runs, not every such curve was filed as active; the % refers to the signal ratio)
# Procedure, shortened: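 Dexamethasone (5 nM final) stimulated a stably integrated GRE-beta-lactamase reporter in HeLa cells during 18 h co-incubation with compounds; signal was quantified as fluorescence intensity of B/G FRET substrate after 2 h.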
# [19] = qHTS assay to test for compound auto fluorescence at 535 nm (green) in HepG2 cell free culture (AID 720686)
# Tags tell the direction and shape of the fitted curve or compound fluorescence and quenching.
compound,measurement,setting,value
C[C@H](CCC(=O)O)[C@H]1CC[C@H]2[C@@H]3[C@H](O)C[C@@H]4C[C@H](O)CC[C@]4(C)[C@H]3CC[C@]12C,Potency,[1],inactive
same,Potency,[2],inactive
same,Potency,[3],inactive
same,Potency,[4],inactive
same,Potency,[5],inactive
same,outcome,[6],inactive
same,outcome,[7],inactive
same,Potency,[8],inactive
same,outcome,[9],inactive
same,outcome,[10],inactive
same,outcome,[11],inactive
same,outcome,[12],inactive
same,outcome,[13],inactive
same,Potency,[14],inactive
Nc1nc(N)c2nc(CNc3ccc(C(=O)N[C@@H](CCC(=O)O)C(=O)O)cc3)cnc2n1,Potency,[1],inactive and 57.1 nM (active)
same,Potency,[2],inactive
same,Potency,[3],inactive and 45.3 nM (active)
same,Potency,[4],inactive
same,Potency,[5],inactive
same,outcome,[6],inactive
same,outcome,[7],inactive
same,Potency,[8],inactive and 39.8 µM [fluorescent] (active)
same,outcome,[9],inactive
same,outcome,[10],inactive
same,Potency,[15],39.8 µM (active)
same,outcome,[11],inactive
same,outcome,[12],inactive
same,outcome,[13],inactive
same,Potency,[16],35.5 µM [fluorescent] (active)
same,Potency,[14],39.8 µM [fluorescent] (active)
same,Potency,[17],inactive
same,Potency,[18],inactive
N#CCc1cccc(C(F)(F)F)c1,Potency,[1],inactive
same,Potency,[2],inactive
same,Potency,[3],inactive
same,Potency,[4],inactive
same,Potency,[5],inactive
same,outcome,[6],inactive
same,outcome,[7],inactive
same,Potency,[8],inactive
same,outcome,[9],inactive
same,outcome,[10],inactive
same,Potency,[15],inactive
same,outcome,[11],inactive
same,outcome,[12],inactive
same,Potency,[16],inactive
same,outcome,[19],inactive
same,Potency,[14],inactive
same,Potency,[17],inactive
same,Potency,[18],inactive
CCCCCCCCCCCCCCCBr,Potency,[1],inactive
same,Potency,[2],inactive
same,Potency,[3],inactive
same,Potency,[4],inactive
same,Potency,[5],inactive
same,outcome,[7],inactive
same,Potency,[8],inactive
same,outcome,[9],inactive
same,outcome,[10],inactive
same,Potency,[15],inactive
same,outcome,[11],inactive
same,outcome,[12],inactive
same,outcome,[13],inactive
same,Potency,[16],inactive
same,outcome,[19],inactive
same,Potency,[14],inactive
same,Potency,[17],inactive
O=C(C(=O)c1ccc(Br)cc1)c1ccc(Br)cc1,Potency,[1],inactive
same,Potency,[2],inactive
same,Potency,[3],inactive
same,Potency,[4],inactive
same,Potency,[5],inactive
same,"fluorescence, relative to Rose Bengal",[6],-0.609% [at 18.6 µM] (inactive)
same,"fluorescence, % of fluorescein control",[7],0.0081% [at 18.6 µM] (inactive)
same,"fluorescence, % of triamterene",[8],0.126% [at 18.6 µM] (inactive)
same,"fluorescence, % of fluorescent control",[9],0.203% [at 18.6 µM] (inactive)
same,"fluorescence, % of fluorescein",[10],-0.0337% [at 18.6 µM] (inactive)
same,"fluorescence, % of fluorescent control",[15],-0.0047% [at 18.6 µM] (inactive)
same,activity change,[11],0.0143% [at 18.6 µM] (inactive)
same,"fluorescence, % of fluorescent control",[12],-0.0329% [at 18.6 µM] (inactive)
same,"fluorescence, % of Rose Bengal",[13],-0.0316% [at 18.6 µM] (inactive)
same,"fluorescence, % of fluorescent control",[16],-0.0311% [at 18.6 µM] (inactive)
same,"fluorescence, % of fluorescent control",[14],0.0185% [at 18.6 µM] (inactive)
same,Potency,[17],inactive
same,Potency,[18],inactive
CC1CCc2cc(F)cc3c(=O)c(C(=O)O)cn1c23 (stereo unspecified),Potency,[1],inactive
same,Potency,[2],inactive
same,Potency,[3],inactive
same,Potency,[4],inactive
same,Potency,[5],inactive
same,outcome,[7],inactive
same,Potency,[8],inactive
same,outcome,[9],inactive
same,outcome,[10],inactive
same,Potency,[15],inactive
same,outcome,[11],inactive
same,outcome,[12],inactive
same,outcome,[13],inactive
same,outcome,[19],inactive
same,Potency,[14],inactive
same,Potency,[17],inactive
O=C(/C=C/c1ccc(O)c(O)c1)O[C@@H]1C[C@](O)(C(=O)O)C[C@@H](O)[C@H]1O,Potency,[1],inactive
same,Potency,[2],inactive
same,Potency,[3],inactive
same,Potency,[4],inactive
same,Potency,[5],inactive
same,outcome,[6],inactive
same,outcome,[7],inactive
same,Potency,[8],inactive
same,outcome,[9],inactive
same,outcome,[10],inactive
same,Potency,[15],inactive
same,outcome,[12],inactive
same,outcome,[13],inactive
same,Potency,[16],inactive
same,outcome,[19],inactive
same,Potency,[14],inactive
same,Potency,[17],inactive
same,Potency,[18],inactive
CN(C)C/C=C(/c1ccc(Br)cc1)c1cccnc1,Potency,[1],inactive
same,Potency,[2],inactive
same,Potency,[3],inactive
same,Potency,[4],inactive
same,Potency,[5],inactive
same,outcome,[6],inactive
same,outcome,[7],inactive
same,outcome,[9],inactive
same,outcome,[10],inactive
same,Potency,[15],inactive
same,outcome,[12],inactive
same,outcome,[13],inactive
same,Potency,[16],inactive
same,outcome,[19],inactive
same,Potency,[14],inactive
same,Potency,[17],inactive
same,Potency,[18],inactive
NC(=S)N/N=C/c1cccnc1,Potency,[1],inactive
same,Potency,[2],inactive
same,Potency,[3],inactive
same,Potency,[4],inactive
same,Potency,[5],inactive
same,outcome,[6],inactive
same,outcome,[7],inactive
same,Potency,[8],inactive
same,outcome,[9],inactive
same,outcome,[10],inactive
same,Potency,[15],inactive
same,outcome,[11],inactive
same,outcome,[12],inactive
same,outcome,[13],inactive
same,Potency,[16],inactive
same,outcome,[19],inactive
same,Potency,[14],inactive
same,Potency,[18],inactive
CN1CCN(C2=Nc3ccccc3Sc3ccc(Cl)cc32)CC1,Potency,[1],inactive
same,Potency,[2],inactive
same,Potency,[3],inactive
same,Potency,[4],inactive
same,Potency,[5],inactive
same,outcome,[7],inactive
same,Potency,[8],inactive
same,outcome,[9],inactive
same,outcome,[10],inactive
same,Potency,[15],inactive
same,outcome,[11],inactive
same,outcome,[12],inactive
same,outcome,[13],inactive
same,Potency,[16],inactive
same,outcome,[19],inactive
same,Potency,[14],inactive
same,Potency,[17],inactive
same,Potency,[18],inactive
CC[C@H](C)[C@@H](C(=O)O)n1sc2ccccc2c1=O,Potency,[1],inactive
same,Potency,[2],inactive
same,Potency,[3],inactive
same,Potency,[4],inactive
same,Potency,[5],inactive
same,outcome,[6],inactive
same,outcome,[7],inactive
same,Potency,[8],inactive
same,outcome,[9],inactive
same,outcome,[10],inactive
same,outcome,[11],inactive
same,outcome,[12],inactive
same,Potency,[16],inactive
same,outcome,[19],inactive
same,Potency,[14],inactive
same,Potency,[17],inactive
same,Potency,[18],inactive
CCOc1cc(OCC)c(C(=O)CCC(=O)O)cc1OCC,Potency,[1],inactive
same,Potency,[2],inactive
same,Potency,[3],inactive
same,Potency,[4],inactive
same,Potency,[5],inactive
same,outcome,[6],inactive
same,outcome,[7],inactive
same,Potency,[8],inactive
same,outcome,[9],inactive
same,outcome,[10],inactive
same,Potency,[15],inactive
same,outcome,[11],inactive
same,outcome,[12],inactive
same,Potency,[16],inactive
same,outcome,[19],inactive
same,Potency,[14],inactive
same,Potency,[18],inactive
CCCCCCCCN(C)C,Potency,[1],inactive
same,Potency,[2],inactive
same,Potency,[3],inactive
same,Potency,[4],inactive
same,Potency,[5],inactive
same,outcome,[6],inactive
same,outcome,[7],inactive
same,Potency,[8],inactive
same,outcome,[9],inactive
same,outcome,[10],inactive
same,outcome,[12],inactive
same,outcome,[13],inactive
same,outcome,[19],inactive
same,Potency,[14],inactive
same,Potency,[18],inactive
